Shown are actives, neighbours in structure and some others; about 2.6% of the full set was active somewhere.
TAG inh = inhibitors of triacylglycerol accumulation, primary screen, cell-based, uHTS, fluorescence, H9c2. inhibition, % at 12.5 µM. H9c2 cells, Nile Red lipid (TAG) fluorescence; cells loaded with 200 µM oleic acid. AID 651582, 2012. hit rate 0.66% among 230,000;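 active = pattern-corrected inhibition of lipid staining of at least 50% with the nuclear-stain viability signal not falling by more than 50%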
Jurkat NFkB inh = inhibitors of induced NF-kB luciferase reporter, primary screen, TCR NF-kB activation inhibitor project, cell-based, luminescence, uHTS; hit rate 0.53% among 330,000; inhibition, % at 4 µM; Jurkat, PMA/ionomycin-induced NF-kB luciferase reporter; in the data active = inhibition above about 50%
NR2F2 inh = NR2F2 transcriptional activity inhibitors, primary screen, cell-based, luciferase reporter, HEK293T, luminescence | HEK293T NGFI-A luciferase reporter | inhibition, % at 8.6 µM | AID 686940, 2013 | hit rate 0.7% among 370,000 | COUP transcription factor 2 (Homo sapiens), P24468;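 active = inhibition above a per-plate cutoff, mean inhibition of test wells between control levels plus 3 SD, cut at about 38% in these data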;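 also: cells cotransfected with COUP-TFII expression vector driving the NGFI-A reporter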
Target sequence (P24468 whole entry, looked up): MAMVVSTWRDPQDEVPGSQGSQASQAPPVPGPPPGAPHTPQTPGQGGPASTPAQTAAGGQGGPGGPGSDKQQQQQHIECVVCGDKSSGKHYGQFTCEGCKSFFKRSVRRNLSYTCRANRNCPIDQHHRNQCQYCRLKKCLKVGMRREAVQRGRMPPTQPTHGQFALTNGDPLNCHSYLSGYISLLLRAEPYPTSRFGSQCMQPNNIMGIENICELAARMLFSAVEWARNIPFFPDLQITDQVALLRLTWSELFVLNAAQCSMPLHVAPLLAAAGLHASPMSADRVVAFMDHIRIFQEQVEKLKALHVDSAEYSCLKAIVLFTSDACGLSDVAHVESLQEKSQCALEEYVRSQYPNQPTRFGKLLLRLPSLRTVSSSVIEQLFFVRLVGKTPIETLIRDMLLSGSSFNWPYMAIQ
Gli-Sufu antag = Gli-Sufu pathway antagonists, primary screen, luciferase luminescence, Sufu-KO-LIGHT cells, uHTS; Sufu-KO-LIGHT fibroblasts, Gli luciferase reporter luminescence; hit rate 0.74% among 340,000; inhibition, % at 5 µM; AID 588413, 2011;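 active = inhibition above about 55%, limit read from the data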
H9c2 protect = cardioprotection against H2O2-induced cell death, primary screen, uHTS, H9c2 cells, ATPLite luminescence. protection from H2O2 cell death, % at 20 µM. hit rate 0.63% among 360,000. H9c2 cardiomyocytes, H2O2 injury protection, 2 h;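 active = compounds giving at least 50% protection of heart cells from peroxide-induced death in the single-dose screen, raw or plate-pattern-corrected value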
697 NFkB inh = inhibitors of PMA/ionomycin-induced NF-kB reporter, 697 cells, primary screen, B-cell NF-kB inhibitor project, cell-based, luminescence, uHTS. 697 B-cell NF-kB luciferase reporter, 16 h. inhibition, % at 4 µM. hit rate 0.33% among 330,000. AID 435022, 2010; in the data active = inhibition above about 35%
697 NFkB conf = PMA/ionomycin-induced NF-kB reporter inhibitors, 697 retest, confirmation, B-cell NF-kB inhibitor project, cell-based, luminescence, single concentration; shares compounds with 697 NFkB inh; 697 B-cell NF-kB luciferase, 16 h; inhibition, % at 4 µM; hit rate 35% among 2,000; in the data active = inhibition mostly above about 28%, no sharp cut-off; inactive = mostly below about 22%
A number is an active result; 0 = inactive; - = no result shown.

SMILES	TAG inh	Jurkat NFkB inh	NR2F2 inh	Gli-Sufu antag	H9c2 protect	697 NFkB inh	697 NFkB conf
Cc1ccc(F)cc1NC(=O)CSc1nc(Nc2ccccc2)nc(N2CCOCC2)n1	0	0	0	0	0	0	-
O=C1C2C3C=CC(CC3)C2C(=O)N1c1ccccc1 (stereo not drawn)	-	0	0	0	0	0	-
Cc1ccc(C(C)C)c(OCC(=O)NN2C(=O)c3ccccc3C2=O)c1	0	0	0	0	0	0	-
O=C(OCC(O)CO)c1ccccc1Nc1ccnc2cc(Cl)ccc12 (stereo not drawn)	0	0	0	0	0	41	0
COc1cccc(C(=O)Nc2nnc(-c3ccc(F)cc3)o2)c1	0	0	0	0	0	0	-
O=S1(=O)c2c(cccc2N2CC[C@H](O)C2)O[C@H]2CCN1C2	-	-	0	-	-	-	-
O=C(CN1C(=O)CCC1=O)Nc1nc(-c2ccc3ccccc3c2)cs1	0	0	0	0	0	0	-
Cc1ccc(CNS(=O)(=O)c2ccc(-c3cnc(C4CC4)o3)cc2)cc1	-	0	0	0	0	0	-
COC(=O)c1cc2c(c3c4cc(OC)ccc4n(S(=O)(=O)c4ccc(F)cc4)c13)C(=O)N(C)C2	-	-	0	-	-	-	-
COc1cccc(C(=O)Nc2ccc(F)cc2F)c1	0	0	0	0	0	0	-
C=CCN1C(=O)[C@]2(OCCC=C[C@H]2C)c2cc(OC)ccc21	-	-	0	-	-	-	-
O=C(Cc1cccc2ccccc12)Nc1ccc(-c2cc3ccccc3oc2=O)cc1	0	0	0	0	0	72	50
COc1ccc(S(=O)(=O)N(C)C[C@@H]2Oc3c(NC(=O)Nc4ccccc4)cccc3C(=O)N([C@@H](C)CO)C[C@H]2C)cc1	-	-	0	-	-	-	-
O=C(N/N=C/c1ccccc1)c1ccc2c(c1)OCO2	0	0	0	0	0	0	-
COC(=O)[C@H](C)NC(=O)Nc1cccc(C(F)(F)F)c1	-	0	0	0	0	35.6	0
Cc1cc(-c2ccc(C(C)C)c(S(=O)(=O)N3CCOc4ccccc43)c2)on1	-	0	0	0	0	0	-
O=c1cnn([C@@H]2O[C@H](CO)[C@@H](O)[C@H]2O)c(=O)[nH]1	0	0	-	0	0	0	0
COc1ccc(-c2cc(C(=O)N(C)CC(=O)Nc3ccccc3Br)c3ccccc3n2)cc1OC	0	0	0	0	0	44	0
CC(C)CN1C(=O)[C@]2(CC(=O)N(C)C2c2ccccc2)c2cc(-n3cc(C4=CCCCC4)nn3)ccc21 (stereo partly drawn)	-	-	0	-	-	-	-
CCOC(=O)N1CCC(NC(=O)c2cc3c(-c4ccc(OC)c(OC)c4)nn(C)c3s2)CC1	0	0	0	0	62.6	41.2	0
COc1cccc(/C=C2\SC(=S)N(CCCC(=O)Nc3ccc(C(=O)O)cc3)C2=O)c1	0	0	0	0	0	53.4	60.6
O=C(CSc1nc2ccccc2nc1N1CCCCC1)N1CCN(S(=O)(=O)c2cc(Cl)ccc2Cl)CC1	-	-	0	-	-	-	-
COc1cc(NC(=O)c2ccco2)c(OC)cc1NC(=O)c1cc(OC)c(OC)c(OC)c1	0	0	0	0	74	41	33
Cn1c(=N)n(CC(=O)c2ccc(Cl)c(Cl)c2)c2ccccc21	-	0	0	0	0	0	0
CCCNC(=O)c1ccc2c(=O)c(O)c(-c3ccc(OC)cc3)[nH]c2c1	0	0	-	0	0	0	-
SMILES	TAG inh	Jurkat NFkB inh	NR2F2 inh	Gli-Sufu antag	H9c2 protect	697 NFkB inh	697 NFkB conf
C=CCN=C1NC(c2ccc(C(F)(F)F)cc2)C(C(=O)OC)=C(C)N1C (stereo not drawn)	-	-	0	-	-	-	-
CC(=O)Nc1ccc(Nc2nc(-c3sc(NC(C)=O)nc3C)cs2)cc1	0	0	0	0	57.2	40.6	25.7
CCN1C(=O)[C@@H]2Cc3c([nH]c4ccccc34)C(c3ccc(OC)cc3)N2C1=S (stereo partly drawn)	-	0	-	0	0	0	0
COc1ccc(/C=C2\SC(=O)N(CCCC(=O)Nc3ccc(C(=O)O)cc3)C2=O)cc1OC	0	0	0	0	0	62.3	70.8
Cc1cc2c(C)c(C)c(=O)[nH]c2cc1N	0	0	0	0	0	36	0
CCN(CC)CCOC(=O)c1ccc(NC(=O)CCCN2C(=O)S/C(=C/c3ccc(OC)cc3)C2=S)cc1	-	0	-	0	0	52.3	60.2
c1ccc2c(c1)Nc1cc3ccccc3cc1S2	0	0	0	0	0	0	-
O=C(NCc1cccnc1)c1cccn2c(=O)c3sccc3nc12	0	0	0	0	0	37.9	0
Cc1cc(NC(=O)c2cccc(COc3ccc(Br)cc3)c2)no1	0	0	0	0	0	56	0
Cc1ccc(/C=C2\SC(=S)N(CCC(=O)Nc3cccnc3)C2=O)cc1	0	0	0	0	0	52.3	0
Cc1ccc(NC(=O)c2sc(Cl)nc2C)c(C)c1	-	0	0	0	0	0	-
CN1CCN(C(=O)c2ccccc2N(Cc2ccccc2)S(=O)(=O)c2ccccc2)CC1	-	0	0	0	0	40.4	25.1
NNC(=O)c1cc(-c2cccs2)nc2ccccc12	0	0	0	0	0	0	-
COc1ccccc1CC(=O)NC1CC1	0	0	0	-	0	0	-
Cc1ccc(-n2ncc3c2CCCC3NC(=O)CCC2=NNC(=O)CC2)cc1C (stereo not drawn)	0	0	0	0	0	0	-
CCOC(=O)C1=C(C(=O)OCC)C2N(Cc3ccc(C(F)(F)F)cc3)c3ccccc3[C@@]23C[C@@H](C(=O)OC)N(S(=O)(=O)c2ccc(OC)cc2)C3=N1 (stereo partly drawn)	-	-	0	-	-	-	-
COc1ccc(CCN=C(N)C(C)c2ccccc2)cc1OC (stereo not drawn)	0	0	0	0	0	0	-
COC(=O)c1ccc(C2c3[nH]c4ccccc4c3C[C@H]3C(=O)N(C)CC(=O)N23)cc1 (stereo partly drawn)	-	0	0	0	0	0	-
O=C(NC1CCCc2ccccc21)c1ccc(Br)cc1 (stereo not drawn)	-	0	0	0	0	0	-
Cn1c(=NC(=O)CCl)sc2ccccc21	-	0	0	0	0	88.3	79.0
Cc1ccn2cc(-c3ccc(Br)cc3)nc2c1	0	0	0	0	0	0	0
Oc1cc(NCc2ccc(F)cc2)cc2cccnc12	0	0	0	0	0	0	-
Cc1ccc(-c2[nH]c3cc(C(=O)NCCCn4ccnc4)ccc3c(=O)c2O)cc1	0	0	0	0	0	0	-
O=C(c1ccc(CS(=O)Cc2ccccc2Cl)o1)N1CCN(c2ccccn2)CC1 (stereo not drawn)	-	0	0	0	0	0	-
Cc1nnc(SCc2nnc(-c3cccs3)o2)n1Cc1ccccc1	0	0	0	0	0	0	-
Cc1ccc(S(=O)(=O)NCC(=O)NCc2ccncc2)cc1	0	0	0	0	0	0	-
CN(C)S(=O)(=O)Oc1ccc(C(=O)Nc2cccc(Cl)c2)cc1	0	0	0	0	0	0	-
